Bioassay records from PubChem BioAssay.
GIRK2 act: GIRK2 channel activation. AID 1259325. calls only for hits at 25 µM. 63,000 compounds, 0.05% hits. HEK293-GIRK2 thallium flux, Thallos fluorescence, MPD. P48051; call rule not given here
Target sequence (P48051 whole entry, looked up): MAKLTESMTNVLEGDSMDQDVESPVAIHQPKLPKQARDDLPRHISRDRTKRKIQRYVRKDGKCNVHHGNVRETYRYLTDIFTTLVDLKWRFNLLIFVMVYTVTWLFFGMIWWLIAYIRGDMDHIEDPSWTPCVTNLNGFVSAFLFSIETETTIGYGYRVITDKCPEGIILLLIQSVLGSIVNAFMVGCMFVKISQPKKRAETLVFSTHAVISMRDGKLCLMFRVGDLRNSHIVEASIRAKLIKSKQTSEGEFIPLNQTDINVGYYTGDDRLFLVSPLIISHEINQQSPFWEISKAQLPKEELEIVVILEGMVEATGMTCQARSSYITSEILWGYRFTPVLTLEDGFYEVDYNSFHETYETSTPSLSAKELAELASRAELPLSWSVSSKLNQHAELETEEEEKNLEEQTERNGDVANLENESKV
An asterisk follows results filed as active; i = inactive; + = active, no number. Shown is part of a subset that was picked to be rich in hits.

SMILES | GIRK2 act
COc1ccc(CCC(=O)N2CCC3(CC2)OCCS3)cc1 | i
COc1ccccc1-n1nnc(C(=O)NCC2COCCO2)c1-c1ccccn1 (stereo not drawn) | i
CCOC(=O)CCC(=O)Nc1nnc(-c2cc(C)oc2C)o1 | i
N#Cc1ccc(Cl)cc1NC(=O)C(=O)NCC(c1cccs1)N1CCOCC1 (stereo not drawn) | i
COc1ccc(NC(=O)CSc2cc(N3CCN(c4ccccc4OC)CC3)ncn2)cc1 | i
O=C1CCSCC(C(=O)Nc2nc(-c3cccnc3)cs2)N1 (stereo not drawn) | i
CCn1c(=O)c2c(nc3n(-c4cc(OC)ccc4OC)c(-c4ccccc4)cn23)n(C)c1=O | +
Cc1ccccc1-n1nnc(C(=O)Nc2nccs2)c1-c1ccncc1 | i
COc1ccc(C)cc1NC(=O)CSc1nc2c(-c3ccccc3)c[nH]c2c(=O)n1C1CC1 | i
O=C(NCCc1cccs1)c1cnn2c(-c3ccccn3)ccnc12 | i
O=C1COc2ccccc2CN1c1cccc(Br)c1 | i
Cc1c(Cl)cccc1NC(=O)Cn1nc2c(SCc3ccccc3)nccn2c1=O | i
CCn1c(=O)c2c(nc3n(-c4ccccc4OC)c(-c4ccccc4)cn23)n(C)c1=O | +
CC(C)NC(=O)N1CCCC(c2nnc(-c3ccccc3F)s2)C1 (stereo not drawn) | i
COc1cccc(CNC(=O)c2nnn(-c3ccccc3Cl)c2-c2ccncc2)c1 | i
COC(=O)c1ccc(C(=O)N2CC(Oc3nc4c(F)cccc4s3)C2)cc1 | i
O=C(Cn1ccc2ccccc21)NC1CCN(Cc2ccccc2)CC1 | +
COc1ccc(Cl)cc1NC(=O)C1CCN(c2ccc(-c3cccnc3)nn2)CC1 | i
CCCn1c(=O)c2c(nc3n(-c4ccc(OC)cc4)c(C)cn23)n(C)c1=O | i
O=C(C1COCC(=O)N1Cc1cccs1)N1CCCC1 (stereo not drawn) | i
Cc1cc(C)n(-c2ncc(NC(=O)Nc3ccc(Cl)c(C(F)(F)F)c3)cn2)n1 | i
O=C(Nc1ccc(F)cc1F)C1CCN(S(=O)(=O)c2ccc(Cl)cc2)CC1 | i
Cc1ccc(NC(=O)C(=O)NCC(O)(c2ccccc2)C2CC2)cc1N1CCCC1=O (stereo not drawn) | i
CCCc1nnsc1C(=O)N1CCCC(c2nnc(-c3cccs3)o2)C1 (stereo not drawn) | i
CCn1c(=O)c2c(nc3n(-c4ccc(OC)cc4OC)c(-c4ccccc4)cn23)n(C)c1=O | i
SMILES | GIRK2 act
Fc1ccc(-c2n[nH]c(=S)s2)cc1 | +
COC(=O)c1ccccc1NC(=O)c1nnn(-c2ccccc2)c1-c1ccccn1 | i
Cc1cccc(OCc2ccc(-c3nc(C#N)c(NCCCN4CCOCC4)o3)o2)c1 | i
COc1cc2c(cc1OC)CN(C(=O)c1nnn(-c3ccc(F)cc3)n1)CC2 | i
CSc1ccc(CNC(=O)c2nnn(-c3ccccc3C)c2-c2ccncc2)cc1 | i
COc1ccccc1-n1nnc(C(=O)NCc2nc3ccccc3n2C)c1-c1ccccn1 | i
CCOC(=O)c1cn[nH]c1S(=O)(=O)Nc1cccc(CC)c1 | i
Nc1ccc(C(=O)NNC(=S)Nc2ccccc2)cc1 | i
Cc1ccc(CN(c2ccc(F)c(F)c2)S(=O)(=O)c2cccn3cnnc23)cc1 | i
Cc1cccc(NC(=O)CSC2=NNC3C4CC(c5ccc(F)cc5)NN4C=CN23)c1C (stereo not drawn) | i
Cc1ccc(NC(=O)Nc2cnc(N3CCN(C)CC3)nc2)c(Cl)c1 | i
O=C(c1cccs1)N1CCc2ccc(NC(=O)C3(c4ccc(F)cc4)CC3)cc2C1 | i
COc1cccc(NC(=O)CCCOc2ccc(C(C)(C)C)cc2)c1 | i
CS(=O)(=O)c1ccc2nc(N(Cc3ccco3)C(=O)c3ccc(Br)s3)sc2c1 | i
NC(=O)COc1ccc2c(=O)c(-c3ccc(Cl)cc3)c(C(F)(F)F)oc2c1 | +
COc1coc(C(=O)Nc2ccc(Oc3ccccc3)cc2)cc1=O | +
COc1ccccc1OCC(=O)NCCC(O)c1cccc2ccccc12 (stereo not drawn) | i
COC(=O)N1CCc2ccc(F)cc2C1C(=O)Nc1cccc(C)n1 (stereo not drawn) | i
CSc1cccc(NC(=O)CSc2ccc(-c3nc(C4CC4)no3)cn2)c1 | i
CCCCOc1ccc(C(=O)N(Cc2ccco2)c2nc3ccc(S(C)(=O)=O)cc3s2)cc1 | i
CCOc1ccc(-c2csc(-n3nc(C)cc3NC(=O)c3cccs3)n2)cc1 | i
O=C(CCC1NC(=O)c2ccccc2NC1=O)NCc1cccs1 (stereo not drawn) | i
CCN(CC)c1ccc(-c2noc(CN3CCN(c4ccccc4Cl)CC3)n2)cn1 | i
O=C(CSc1nc2ccccc2c(=O)n1NC(=O)c1ccccc1)c1ccccc1 | i
Cn1cnc(S(=O)(=O)N2CCC3(CC2)OCCS3)c1 | i
SMILES | GIRK2 act
Cc1ccnc(Nc2cc(N3CCN(C(=O)c4ccco4)CC3)nc(C)n2)c1 | i
O=C(Nc1cc2ccccc2oc1=O)c1cnn2c1OCCC2 | i
O=C(NCC(F)(F)F)C1CCN(C(=O)c2ccc(F)c(F)c2)CC1 | i
Nc1nc(-c2ccc(F)cc2)c(-c2ccc3ncccc3n2)s1 | i
CCCn1c(=O)c2c(nc3n(-c4cc(OC)ccc4OC)c(-c4ccccc4)cn23)n(C)c1=O | i
COc1ccc(OC)c(N2CCn3c2nc2c3c(=O)n(Cc3cccc(C)c3)c(=O)n2C)c1 | i
COC(=O)N1CCc2ccc(Br)cc2C1C(=O)Nc1ccc(SC)cc1 (stereo not drawn) | i
CSc1ccccc1NC(=O)C(=O)NCC1(c2ccccc2)CCOCC1 | +
O=C(NCc1ccc(C(=O)c2cccs2)s1)NCc1cccc2ccccc12 | i
CCOC(=O)Cn1c(=O)c2c(nc3n(-c4ccccc4OC)c(-c4ccccc4)cn23)n(C)c1=O | i
COc1coc(C(=O)NCc2ccccc2)cc1=O | i
O=C(c1cncc(Br)c1)N1CCN(Cc2csc(-c3ccccc3)n2)CC1 | i
Cc1cc2ncn(CC(=O)NCc3cccs3)c2cc1C | i
O=C(COc1ccc(Cl)cc1)NCCCS(=O)(=O)N1CCc2ccccc2C1 | i
NC1CCN(c2nc3c(cc2F)c(=O)c(C(=O)O)cn3-c2ccc(F)cc2F)C1 (stereo not drawn) | i
COc1ccccc1-n1nnc(C(=O)Nc2nc(C)cs2)c1-c1ccccn1 | +
COc1ccc(S(=O)(=O)NCCc2nc(-c3ccco3)cn2C)c(C)c1 | i
CSc1cccc(NC(=O)C(=O)NCC2(c3ccccc3)CCOCC2)c1 | i
Cc1cc(C(F)(F)F)nc(CCNC(=O)COc2ccccc2F)n1 | i
CCC(C)(C)C(=O)O[C@H]1C[C@@H](C)C=C2C=C[C@H](C)[C@H](CC[C@@H]3C[C@@H](O)CC(=O)O3)[C@H]21 | i
CCOc1ccccc1N1CCN(S(=O)(=O)c2n[nH]c(C)c2C(=O)OC)CC1 | i
CCN(CC)c1ccc(-c2noc(CN3CCCCC3C)n2)cn1 (stereo not drawn) | +
COc1ccc2nc(-c3ccc(NC(=O)c4cc5ccccc5oc4=O)cc3)cn2n1 | i
CCOC(=O)c1cn[nH]c1S(=O)(=O)N1CCN(c2ccc(C(C)=O)cc2)CC1 | i
O=C(CSC1CCCC1)NCC(O)(c1ccccc1)C(F)(F)F (stereo not drawn) | i
